Tg IFNy HTS – T. gondii growth inhibition with IFN-gamma, primary screen, cell-based. Toxoplasma gondii growth in IFN-gamma-treated host cells; stronger effect = lower value. activity change, negative = inhibition, % (no concentration beside the values). actives 3.8% (n = 69,000). AID 1259416, 2018; in the data active = activity change below about -70%, passing the limit was not always enough;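 note: host cells are HeLa cells infected with Toxoplasma gondii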
Starred values were filed as active, the others as inactive; i = inactive; ! = not confirmed by another sample. This is one part of a sample in which hits are shown more often than they occur.

SMILES | Tg IFNy HTS
Cc1cc(C)n(CCC(=O)NCc2ccc3sccc3c2)c(=O)n1 | 0.8
COc1ccc(C(=O)N(c2ccc(Cl)cc2)C2(C(=O)NCc3ccccc3)CCN(C(C)=O)CC2)cc1 | 68.8
O=C(NCCc1csc(-c2ccccc2)n1)[C@H]1CSCN1S(=O)(=O)c1ccc(Cl)cc1 | -38.1
COc1cccc(-n2cnc3ccccc32)n1 | -90.4*
CN(C)CCn1c2c(ccc1=O)CCN(Cc1nccs1)CC2 | 6.6
Cc1ccc(CNC(=O)Cn2ncc3c(N4CCN(c5ccccn5)CC4)ncnc32)cc1 | -97.3*
CC(=O)Nc1ccc(-c2c(-c3ccccc3)ncn2Cc2ccco2)cc1 | -3.3
O=C(Nc1cccc(F)c1)c1ncn2c(C3CCN(CC4CC4)CC3)ccnc12 | 12.0
CC(Cc1cccs1)NC(=O)Cn1ccc2ccc(F)cc21 (stereo unspecified) | 12.9
COc1ccc(-c2nc(Nc3ccc(Cl)cc3)c3ccccc3n2)cc1 | -42.3
Cc1cccc(NC(=O)C(=O)NCCc2csc(-c3cccc(F)c3)n2)c1 | -87.3*
CCc1ccccc1OC[C@@H](O)CN[C@H]1CCCc2ccccc21 | -80.5*!
COCCN1CCOCC2(C1)CN(Cc1nc[nH]c1C)CCO2 (stereo unspecified) | 0.6
CCN1c2cc(C)ccc2-n2cccc2C12CCN(C(=O)Nc1cc(OC)ccc1OC)CC2 | -110.7*
COc1ccc(CNc2nc(SCc3ccc(F)cc3)nc3ccccc23)cc1 | -69.9
CC(=O)N1CCO[C@H]2CCN(C(=O)C3CC=CC3)C[C@H]21 | 0.5
O=C(Nc1ccccc1)N1CCCn2nnc(CN3CCCCC3)c2C1 | -1.1
Cc1ccc(Nc2nc(C(=O)NCc3ccccc3)nc3ccccc23)cc1 | 13.9
CCOc1ccccc1NC(=O)c1nnn(Cc2nc(-c3ccc(OC(C)C)cc3)oc2C)c1C | 32.8
Cc1oc(-c2ccc(OC(C)C)cc2)nc1Cn1nnc(C(=O)Nc2cccc(Cl)c2C)c1C | -118.5*
COc1ccc(C(=O)N(c2ccc(C(C)C)cc2)C2(C(=O)NCc3ccccc3)CCN(C(C)=O)CC2)cc1 | -95.5*
Cn1cc(CN2CCn3c(nnc3CS(C)(=O)=O)C2)cn1 | -45.4
CC(C)Oc1ccc(C(=O)NCCc2csc(-c3ccc(Cl)cc3)n2)cc1 | 7.5
Cc1noc(C)c1CCNc1ncc2c(n1)c1ccc(Cl)cc1n1ccnc21 | -72.5*
COc1ccc(-c2nnc(-c3nc(NCc4ccc(SC)cc4)c4ccccc4n3)o2)cc1 | 157.9
SMILES | Tg IFNy HTS
CCc1c(C(=O)O)[nH]c2ccc(C)cc12 | -6.6
Cc1ccc2c(Br)cc(Br)c(OC(=O)c3ccccc3)c2n1 | -85.1*
O=C(NCc1ccc(-c2ccc(F)cc2F)o1)Nc1ccc(Cl)cc1 | -69.5
CN1C(=O)C2(NCCc3c2[nH]c2ccc(Cl)cc32)c2cc(Br)ccc21 (stereo unspecified) | -8.7
Cc1noc(C)c1S(=O)(=O)N1CCC(Cc2nncn2C)CC1 | 69.4
CCOc1ccc(CNC(=O)c2nc(Nc3cccc(C)c3)c3ccccc3n2)cc1 | -94.1*
COC[C@H]1CCC[C@]12CN(C(=O)c1ccno1)CCO2 | -22.5
CCc1ccc(NC(=O)N2CCC3(CC2)c2cccn2-c2ccc(C)cc2N3CC)cc1 | -47.3
Cc1cccc(-n2c(-c3ccco3)nn(CC(=O)N3CCCCCC3)c2=O)n1 | -8.5
COc1ccc(CCNC(=O)c2nc(-c3cccc(F)c3)n3c2CCCCC3)cc1OC | -115.2*
COCCn1c(=O)[nH]c2cc(C(=O)NCc3ccc(OC(F)(F)F)cc3)ccc21 | -38.1
CCc1cc(N2CCCC(C)(CO)C2)nc(N(C)C)n1 (stereo unspecified) | 2.0
Cc1nc(-c2ccc3c(c2)OCO3)cc(C(C)C)n1 | -72.3*
C[C@H](CO)N1C[C@H](C)[C@H](CN(C)Cc2ccccc2C(=O)O)Oc2cc(-c3ccc(F)cc3)ccc2S1(=O)=O | 65.2
COc1ccc(S(=O)(=O)N(C)C[C@@H]2Oc3ccc(NC(=O)Nc4ccc(C(F)(F)F)cc4)cc3C(=O)N([C@H](C)CO)C[C@@H]2C)cc1 | -37.4
O=C(C1Cc2cc(Cl)ccc2O1)N1CCCC(c2ncc3c(n2)CCNC3)C1 (stereo unspecified) | -2.4
O=Nc1c(-c2c(O)[nH]c3ccccc23)[nH]c2ccccc12 | -84.5*
COCCN1C(=O)CC(c2ccccc2)C12CCN(C(N)=O)CC2 (stereo unspecified) | -13.7
CC1c2snnc2-c2cc(Cl)ccc2S1(=O)=O (stereo unspecified) | -102.5*
Cc1nc2nc(CC(=O)Nc3nc4c(s3)CCCCCC4)[nH]n2c(=O)c1C | -39.0
O=C(O)c1ccc(C2CCN(C(=O)CC3CCS(=O)(=O)CC3)C2)cc1 (stereo unspecified) | 39.8
COc1ccc(-c2nc(Nc3ccc(CN4CCC(C)CC4)cc3)c3ccccc3n2)cc1 | -41.0
CCOC(=O)N1CCN(C(=O)c2nc(-c3ccc(C)cc3)n3c2CCCCC3)CC1 | 28.7
C=C(C)Cn1c(SCc2ccccc2)nc2scc(-c3ccc(Cl)cc3)c2c1=O | -10.6
COc1cccc(S(=O)(=O)N(C)C[C@H]2OCc3ccccc3-c3c(n(C)c4ccccc34)C(=O)N([C@@H](C)CO)C[C@H]2C)c1 | -72.3*
SMILES | Tg IFNy HTS
O=C(NCc1ccc(F)cc1F)c1cc(-c2cnc(N3CCCC3)nc2)cn1CC1CC1 | -103.2*
c1ccc(-c2nc(-c3cccnc3)n[nH]2)nc1 | 137.0
O=C(C1CCN(S(=O)(=O)c2ccc3[nH]c(=O)ccc3c2)CC1)N1CCN(c2ccccc2)CC1 | 39.1
COc1ccc(CN2C[C@@H]3CC[C@@](O)(c4ncccc4C)[C@@H]3C2)cc1 | -51.4
Cn1c2ccccc2n2c(=O)c3c(=O)oc4ccccc4c3nc12 | 11.9
CCOc1ccc(N(C(=O)c2ccco2)C(C(=O)NC2CCCC2)c2cccs2)cc1 (stereo unspecified) | 2.3
Cc1nnsc1CN(C)Cc1[nH]c2ccc(F)cc2c1C | -28.1
COc1ccccc1CNC(=O)CN1C(=O)CCc2cc(S(=O)(=O)N3CCC(C)CC3)ccc21 | 20.7
COC(=O)c1ccc(S(=O)(=O)N2CCC(c3nc4ccccc4s3)CC2)cc1 | 30.0
COc1cccc(-c2nccn2CCc2cnc[nH]2)c1OC | 7.7
O=C(Cc1ccc(Cl)cc1)NCCc1csc(-c2cccc(F)c2)n1 | -6.6
Cn1c(=O)cc(C(=O)Nc2nnc(C(c3ccccc3)c3ccccc3)s2)[nH]c1=O | -6.6
Cc1ccc(NC(=O)CC(=O)NCCc2sccc2C)cc1 | 6.8
COc1cccc(C(=O)NCCc2sc(-c3ccc(C)cc3)nc2C)c1 | i
CCOC(=O)c1[nH]c(C)c(CN(Cc2ccc(Cl)cc2)C(=O)c2cc3ccccc3[nH]2)c1C | 59.9
O=C(NCC1(O)CCCNCC1)c1ccc(=O)[nH]c1 (stereo unspecified) | 5.1
O=C(c1ccc(OCCN2CCCCC2)cc1)c1c(-c2ccc(O)cc2)sc2cc(O)ccc12 | -16.9
Cc1ccccc1S(=O)(=O)N1CCC(C(=O)NCCc2csc(-c3ccccc3)n2)CC1 | -9.6
CO[C@H]1CC[C@@H]2[C@H]1OCCN2C(=O)/C=C/c1cccs1 | 8.0
Cc1ccc(/C=C2\C(=O)C3(C)CCC2C3(C)C)cc1 (stereo unspecified) | 8.9
COc1ccc(OS(=O)(=O)c2sc3ccc(Cl)cc3c2C)cc1 | -104.0*
CCC1c2cccn2CCN1Cc1cn(CCC(N)=O)c2ccccc12 (stereo unspecified) | 27.3

High-throughput results: PubChem, Broad Institute
